# Assay results reported in PubChem BioAssay.
# Several values for one entry are separate records, joined by “and”; a condition that tells them apart may be missing. Equal entries are not always repeated. Some of the results follow. Results filed as inconclusive are left out. Activity calls are given as the source filed them.
# Experiments:
# [1] = inhibitors of TNFa-induced NFkB p65 translocation, primary screen, imaging, HUVEC, MLSMR starter and 10KST1 sets (AID 438;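 active = inhibition above 20% together with a positive visual image hit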;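 also: compound added about 3h40 before a 20 min TNFalpha stimulation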;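 as to inhibition: signal is the nuclear over cytoplasmic p65 intensity ratio per well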); details: HUVEC TNFa-induced p65 nuclear translocation; cell count: measured here: nuclei count (cytotoxicity indicator), at 2.08 µM unless noted; inhibition: at 2 µM, stronger effect = higher value unless noted
# [2] = reduction of polyQ htt aggregates in cells – imaging, exon1htt(103Q)mCFP cells, high-content imaging, primary screen (AID 483;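 active = visual image review flags a hit and inhibition of aggregation exceeds 20%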;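 also: compound exposure lasted 3 days before fixation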;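 as to nuclei count: percent of the per-plate median nuclei count of sample wells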); details: exon1htt(103Q)mCFP cell line, aggregate imaging, at 2 µM; inhibition of aggregation: stronger effect = higher value; nuclei count: measured here: cell count, toxicity
# [3] = endothelial E-selectin expression blockers – imaging, HUVEC, immunofluorescence, MLSMR starter and 10KST1 sets, primary screen (AID 487;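 active = visually confirmed hit in the image check and inhibition above 20%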;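 as to inhibition: signal is fraction of cell area covered by stained E-selectin grains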;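 as to nuclei count: 100% = median nuclei count of all wells on the same plate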); details: HUVEC TNFalpha-induced E-selectin immunofluorescence imaging, at 2 µM; inhibition: stronger effect = higher value; nuclei count: measured here: cell number, toxicity
# [4] = Primary imaging screen for DUSP6 inhibitors that restore phospho-Erk in transfected HeLa cells, chemical complementation (AID 609;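 active = compounds giving at least 50% inhibition in the cell-based MKP-3 phosphatase rescue imaging test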;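 as to inhibition: phospho-Erk level distribution per well compared with pooled transfected vehicle control wells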); details: HeLa MKP-3 transfected, phospho-Erk imaging KS statistic, at 10 µM
# [5] = biological target: Dual specificity protein phosphatase 6 (Homo sapiens) (UniProt Q16828); assay: as above; details: HeLa MKP-3 transfected, phospho-Erk imaging KS statistic, at 10 µM, stronger effect = higher value
# [6] = biological target: Voltage-gated potassium channel subunit beta-2 (Rattus norvegicus) (UniProt P62483); assay: inhibitors of rat Kvbeta2 reductase activity – biochemical, NADPH fluorescence, primary screen (AID 622;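 active = fluorescence slope higher than the sample average by over 3 SD, cut at about -0.22 in these data, passing the limit was not always enough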;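 also: slope of raw intensity against log time taken from 70 to 1610 s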); details: recombinant KvBeta, 4-cyanobenzaldehyde reduction, at 10 µM, stronger effect = higher value
# [7] = biological target: Voltage-gated potassium channel subunit beta-2 (Rattus norvegicus) (UniProt P62483); assay: enhancers of rat Kvbeta2 NADPH turnover – biochemical, NADPH fluorescence, primary screen (AID 623;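 active = NADPH fluorescence slope more negative than the mean of all samples by about 3 SD, 99.7% confidence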;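 also: fluorescence intensity change per second fitted from 20 to 320 s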); details: Recombinant KvBeta, NADPH fluorescence decrease slope, 10 min; at 10 µM; stronger effect = lower value
# [8] = biological target: Alpha-2C adrenergic receptor (Homo sapiens) (UniProt P18825); assay: compounds altering alpha2C-coupled GIRK flux – cell-based, HEK293 alpha2C/GIRK1/2, thallium flux, primary screen (AID 624;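 active = fluorescence slope after compound addition differing from the mean of all screened samples at 99.7% confidence, in either direction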;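 also: slope of fluorescence ratio to pre-addition baseline per second over 15 to 24 s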); details: thallium flux BTC fluorescence, at 10 µM, actives lie on both sides
# [9] = loss of swimming-algae plug formation – whole organism, Chlamydomonas reinhardtii, WT vs cilia-less mutant, absorbance, 96-well, primary screen (AID 463189); details: Chlamydomonas reinhardtii gravitaxis, OD600 absorbance, 2 days; at 10 µM; stronger effect = higher value;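 also: 0% = wild type cc124 cells in DMSO and 100% = ciliumless bld1 mutant cells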
# [10] = blockers of RIG-like receptor reporter activation – cell-based, Sendai virus stimulus, luciferase, 10K MLSCN set, TLR/RLR signaling modifier project, primary screen (AID 602276;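 active = inhibition at or above 50% at 10 µM; inactive = inhibition below 50%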;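 also: firefly luciferase from ISG56 promoter only with Renilla not read in this screen; 0% = Sendai virus plus DMSO and 100% = medium plus DMSO without virus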); details: HEK293 RL24 IRF3 luciferase reporter, at 10 µM, stronger effect = higher value
# [11] = TLR3 IRF3 reporter activation blockers – cell-based, poly I:C stimulus, luciferase, 10K MLSCN set, primary screen (AID 602277;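 active = inhibition of the reporter signal at or above 50%; inactive = inhibition below 50%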); details: HEK293-TLR3 RL24 IRF3 luciferase reporter, at 10 µM, stronger effect = higher value
# [12] = inhibitors of larval lipid processing in zebrafish, primary screen, whole organism, PED6 fluorescence, gall bladder and intestine (AID 686;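 active = a full or partial loss of lipid-probe fluorescence in the fish gall bladder, intestine or both, judged by eye; inactive = no fluorescence loss, or compound toxic to the fish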;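 also: larvae 5 to 7 days old with five fish per well; signal comes from phospholipase A2 cleavage of quenched PED6 carried via bile; overnight exposure to compound and PED6 before scoring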); details: Zebrafish larvae PED6 lipid processing, fluorescence scoring
# [13] = biological target: Solute carrier family 12 member 5 (Homo sapiens) (UniProt Q9H2X9); assay: retest of KCC2 transport modulators without sodium – cell-based, HEK293 KCC2, thallium flux, secondary assay, confirmation (AID 1713;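 active = thallium flux slope above the same plate's solvent-only control mean plus 3 SD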); details: FluoZin2 fluorescence, at 10 µM, stronger effect = higher value
# [14] = PubChem AID 1714; details: HEK293-KCC2 + bumetanide/ouabain, thallium flux FluoZin2; at 10 µM; stronger effect = higher value;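 also: raw slope of fluorescence over initial fluorescence between 10 and 20 s after thallium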
# [15] = biological target: Solute carrier family 12 member 5 (Homo sapiens) (UniProt Q9H2X9); assay: retest of KCC2 transport modulation, ouabain-free – cell-based, HEK293 KCC2, thallium flux, FluoZin2, secondary assay 2, confirmation (AID 1715;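 active = thallium flux slope more than 3 SD above or below the plate's solvent-only control mean, mostly below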;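 also: raw slope with 0.1% DMSO as baseline and bumetanide as block control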); details: HEK293-KCC2, thallium flux FluoZin2 fluorescence; at 10 µM; actives lie on both sides
# [16] = compound effects on native HEK Tl+ uptake – HEK cells, counterscreen 1, counter-screen for KCC2 modulator project, confirmation (AID 1716;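 active = thallium flux rate significantly above the same plate's solvent-only control wells, beyond their mean plus 3 SD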); details: HEK293 parental cells, thallium flux FluoZin2, ouabain; at 10 µM; baseline-ratio fluorescence slope, 10–20 s after thallium
# [17] = biological target: Solute carrier family 12 member 5 (Homo sapiens) (UniProt Q9H2X9); assay: modulation of KCC2 thallium flux in HEK cells – cell-based, ouabain, retest, confirmation (AID 1717;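 active = thallium flux slope beyond 3 SD from same-plate DMSO control mean in most replicates, usually higher, sometimes lower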;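 also: slope of initial-normalized fluorescence between seconds 10 and 20 after thallium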); details: HEK293-KCC2, thallium flux FluoZin2 fluorescence, at 10 µM, bidirectional: low = inhibitor, high = activator
# [18] = native HEK Tl+ uptake effects, second counter-screen – HEK cells, counterscreen 2, counter-screen for KCC2 modulator project, confirmation (AID 1718;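 active = thallium flux slope above the same plate's solvent-control mean plus 3 SD in both duplicate wells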;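 also: run without ouabain in cells lacking the KCC2 cotransporter; slope of fluorescence scaled to its starting value between 10 and 20 s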); details: HEK293 parental, thallium flux FluoZin-2 fluorescence slope; at 10 µM
# [19] = measured here: cell density z-score
# [20] = measured here: nuclear c-Myc green intensity z-score
# [21] = measured here: nuclear pErk red intensity z-score, stronger effect = higher value
# Sequence of Solute carrier family 12 member 5 (Homo sapiens) (Q9H2X9 whole entry, looked up): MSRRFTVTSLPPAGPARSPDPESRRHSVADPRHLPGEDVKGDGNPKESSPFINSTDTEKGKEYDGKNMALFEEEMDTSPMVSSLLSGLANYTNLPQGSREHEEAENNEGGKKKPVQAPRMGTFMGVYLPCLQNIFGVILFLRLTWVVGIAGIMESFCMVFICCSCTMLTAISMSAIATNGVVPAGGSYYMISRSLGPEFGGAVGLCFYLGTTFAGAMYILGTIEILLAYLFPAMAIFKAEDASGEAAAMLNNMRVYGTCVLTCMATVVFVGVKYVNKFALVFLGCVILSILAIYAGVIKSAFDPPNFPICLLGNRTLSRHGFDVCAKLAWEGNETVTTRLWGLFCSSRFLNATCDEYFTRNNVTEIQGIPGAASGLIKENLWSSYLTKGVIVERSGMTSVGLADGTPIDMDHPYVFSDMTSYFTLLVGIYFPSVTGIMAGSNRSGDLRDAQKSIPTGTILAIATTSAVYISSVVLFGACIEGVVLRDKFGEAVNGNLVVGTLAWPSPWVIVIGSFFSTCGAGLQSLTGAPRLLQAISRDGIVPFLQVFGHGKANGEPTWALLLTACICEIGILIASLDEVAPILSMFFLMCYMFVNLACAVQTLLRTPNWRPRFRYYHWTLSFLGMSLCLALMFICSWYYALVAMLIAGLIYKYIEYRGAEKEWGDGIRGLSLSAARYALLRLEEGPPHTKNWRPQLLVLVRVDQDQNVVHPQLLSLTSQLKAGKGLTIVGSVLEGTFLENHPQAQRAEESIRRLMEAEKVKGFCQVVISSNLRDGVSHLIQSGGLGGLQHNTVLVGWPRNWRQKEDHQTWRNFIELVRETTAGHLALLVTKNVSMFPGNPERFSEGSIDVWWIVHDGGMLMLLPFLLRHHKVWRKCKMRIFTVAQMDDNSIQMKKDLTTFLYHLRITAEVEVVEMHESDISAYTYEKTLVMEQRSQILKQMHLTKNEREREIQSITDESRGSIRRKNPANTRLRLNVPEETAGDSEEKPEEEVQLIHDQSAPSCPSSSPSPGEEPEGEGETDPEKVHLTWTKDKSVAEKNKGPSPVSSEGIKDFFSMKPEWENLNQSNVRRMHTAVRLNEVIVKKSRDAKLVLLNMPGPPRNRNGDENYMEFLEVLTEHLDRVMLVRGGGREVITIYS
# Sequence of Alpha-2C adrenergic receptor (Homo sapiens) (P18825 whole entry, looked up): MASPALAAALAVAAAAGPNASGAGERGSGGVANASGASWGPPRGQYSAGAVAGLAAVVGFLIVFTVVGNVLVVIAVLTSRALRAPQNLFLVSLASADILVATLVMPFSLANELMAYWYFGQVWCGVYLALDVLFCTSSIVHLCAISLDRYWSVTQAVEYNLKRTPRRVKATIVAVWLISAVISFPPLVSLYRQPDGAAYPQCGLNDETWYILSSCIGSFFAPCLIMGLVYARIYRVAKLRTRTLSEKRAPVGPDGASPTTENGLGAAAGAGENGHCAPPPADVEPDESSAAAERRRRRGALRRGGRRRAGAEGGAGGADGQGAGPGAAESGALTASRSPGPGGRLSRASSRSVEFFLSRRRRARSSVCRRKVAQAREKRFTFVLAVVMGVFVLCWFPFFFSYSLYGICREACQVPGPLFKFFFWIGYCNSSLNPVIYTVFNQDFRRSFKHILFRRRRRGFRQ
# Sequence of Dual specificity protein phosphatase 6 (Homo sapiens) (Q16828 whole entry, looked up): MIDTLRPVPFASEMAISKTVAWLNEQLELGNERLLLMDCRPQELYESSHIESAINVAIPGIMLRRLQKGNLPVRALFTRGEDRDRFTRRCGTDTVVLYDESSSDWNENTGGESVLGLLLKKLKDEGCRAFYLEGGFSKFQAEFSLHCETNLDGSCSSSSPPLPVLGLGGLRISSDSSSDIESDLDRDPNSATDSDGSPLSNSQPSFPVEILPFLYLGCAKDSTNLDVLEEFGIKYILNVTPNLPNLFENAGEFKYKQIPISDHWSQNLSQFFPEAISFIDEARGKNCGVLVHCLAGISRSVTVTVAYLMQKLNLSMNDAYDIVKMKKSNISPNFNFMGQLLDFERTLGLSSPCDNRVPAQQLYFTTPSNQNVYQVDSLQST
# Sequence of Voltage-gated potassium channel subunit beta-2 (Rattus norvegicus) (P62483 whole entry, looked up): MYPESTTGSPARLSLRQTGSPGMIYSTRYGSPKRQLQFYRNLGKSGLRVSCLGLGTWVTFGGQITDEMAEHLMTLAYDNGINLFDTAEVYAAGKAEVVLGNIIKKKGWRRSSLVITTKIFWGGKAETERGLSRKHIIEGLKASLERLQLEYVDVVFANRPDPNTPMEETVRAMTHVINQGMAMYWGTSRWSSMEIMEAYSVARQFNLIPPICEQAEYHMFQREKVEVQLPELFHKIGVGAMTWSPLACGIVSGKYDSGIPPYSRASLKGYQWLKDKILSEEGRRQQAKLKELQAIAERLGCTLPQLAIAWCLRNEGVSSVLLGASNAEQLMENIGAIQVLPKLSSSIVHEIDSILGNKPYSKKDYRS
compound,measurement,setting,value
CC(C)[C@@]1(NC(=O)[C@@H]2C[C@@H]3c4cccc5[nH]cc(c45)C[C@H]3N(C)C2)O[C@@]2(O)[C@@H]3CCCN3C(=O)[C@H](Cc3ccccc3)N2C1=O,cell count,[1],640
same,inhibition,[1],11.1% (inactive)
same,inhibition of aggregation,[2],20.4% (inactive)
same,nuclei count,[2],90.4%
same,inhibition,[3],-79.8% (inactive)
same,nuclei count,[3],113%
same,z-score,[4]; [19],-0.842
same,z-score,[4]; [20],-0.876
same,z-score,[4]; [21],1.64
same,inhibition,[5],-0.828% (inactive)
same,fluorescence slope,[6],-0.47 (inactive)
same,NADPH fluorescence slope,[7],-3.7e-05 (inactive)
same,slope,[8],0.00471 (inactive)
same,inhibition,[9],-5.54% (inactive) and 15.7% (inactive)
same,inhibition,[10],3.2% (inactive)
same,inhibition,[11],36.1% (inactive)
CN1CCN(C(=O)OC2c3nccnc3C(=O)N2c2ccc(Cl)cn2)CC1 (configuration not stated),cell count,[1],563
same,inhibition,[1],-7.6% (inactive)
same,inhibition of aggregation,[2],-7% (inactive)
same,nuclei count,[2],109%
same,inhibition,[3],-132% (inactive)
same,nuclei count,[3],114%
same,z-score,[4]; [19],-0.576
same,z-score,[4]; [20],-1.54
same,z-score,[4]; [21],0.116
same,inhibition,[5],3.45% (inactive)
same,fluorescence slope,[6],-0.501 (inactive)
same,NADPH fluorescence slope,[7],-7.3e-05 (inactive)
same,slope,[8],0.00689 (inactive)
same,outcome,[12],inactive
same,inhibition,[9],4.29% (inactive) and -9.06% (inactive)
same,inhibition,[10],15.5% (inactive)
same,inhibition,[11],43.6% (inactive)
C[C@H]1CCC/C=C/C2C[C@H](O)CC2[C@H](O)/C=C/C(=O)O1 (some centres not stated),cell count,[1],647
same,inhibition,[1],83.2% (active)
same,inhibition of aggregation,[2],-436% (inactive)
same,nuclei count,[2],0.6%
same,inhibition,[3],94.9% (active)
same,nuclei count,[3],120%
same,z-score,[4]; [19],-0.283
same,z-score,[4]; [20],0.495
same,z-score,[4]; [21],-0.185
same,inhibition,[5],23.4% (inactive)
same,fluorescence slope,[6],-0.473 (inactive)
same,NADPH fluorescence slope,[7],-3.1e-05 (inactive)
same,slope,[8],0.00536 (inactive)
same,outcome,[12],inactive; toxic
same,inhibition,[9],155% (active)
same,inhibition,[10],-44.8% (inactive)
same,inhibition,[11],83% (active)
CC(C)[C@@]1(NC(=O)[C@@H]2C=C3c4cccc5[nH]cc(c45)C[C@H]3N(C)C2)O[C@@]2(O)[C@@H]3CCCN3C(=O)[C@H](Cc3ccccc3)N2C1=O,cell count,[1],584
same,inhibition,[1],-0.4% (inactive)
same,inhibition of aggregation,[2],7.1% (inactive)
same,nuclei count,[2],99.7%
same,inhibition,[3],-22.9% (inactive)
same,nuclei count,[3],114%
same,z-score,[4]; [19],0.234
same,z-score,[4]; [20],0.806
same,z-score,[4]; [21],-0.53
same,inhibition,[5],10.2% (inactive)
same,fluorescence slope,[6],-0.477 (inactive)
same,NADPH fluorescence slope,[7],-1e-05 (inactive)
same,slope,[8],0.00405 (inactive)
same,inhibition,[9],1.14% (inactive) and 21.5% (inactive)
same,inhibition,[10],22% (inactive)
same,inhibition,[11],13.1% (inactive)
CC[C@@H](CO)NC(=O)[C@@H]1C=C2c3cccc4c3c(cn4C)C[C@H]2N(C)C1,cell count,[1],540
same,inhibition,[1],-4.2% (inactive)
same,inhibition of aggregation,[2],-7.9% (inactive)
same,nuclei count,[2],89.4%
same,inhibition,[3],-32.5% (inactive)
same,nuclei count,[3],113%
same,z-score,[4]; [19],0.785
same,z-score,[4]; [20],-0.624
same,z-score,[4]; [21],-1.05
same,inhibition,[5],5.79% (inactive)
same,fluorescence slope,[6],-0.107 (active)
same,NADPH fluorescence slope,[7],-2e-06 (inactive)
same,slope,[8],0.0047 (inactive)
same,outcome,[12],inactive
same,inhibition,[9],5.16% (inactive) and -19.2% (inactive)
same,inhibition,[10],18% (inactive)
same,inhibition,[11],38% (inactive)
COc1cc(-n2c(=S)[nH]c3ccc(C)cc3c2=O)c(Cl)cc1Cl,normalised thallium flux (F/F0 slope),[13],0.0155 (active)
same,normalized thallium flux,[14],0.0563 (active)
same,normalized thallium flux,[15],0.0344 (inactive)
same,thallium flux rate (normalised fluorescence),[16],0.0674 (active)
same,"raw Tl+ flux slope (below DMSO = inhibition, above = activation)",[17],0.0437 (active)
same,thallium flux slope,[18],0.0196 (active)
C#C[C@]1(O)CC[C@H]2[C@@H]3CCC4=CC(=O)CC[C@]4(C)[C@H]3CC[C@@]21C,cell count,[1],605
same,inhibition,[1],4.5% (inactive)
same,inhibition of aggregation,[2],-1.7% (inactive)
same,nuclei count,[2],104%
same,inhibition,[3],-96.4% (inactive)
same,nuclei count,[3],120%
same,z-score,[4]; [19],0.928
same,z-score,[4]; [20],-0.272
same,z-score,[4]; [21],-0.147
same,inhibition,[5],19% (inactive)
same,fluorescence slope,[6],-0.469 (inactive)
same,NADPH fluorescence slope,[7],-5.4e-05 (inactive)
same,slope,[8],0.00473 (inactive)
same,outcome,[12],inactive
same,inhibition,[9],-7.99% (inactive)
same,inhibition,[10],9.99% (inactive)
same,inhibition,[11],37.9% (inactive)
CC(CCc1ccccc1)NC(C)C(O)c1ccc(O)cc1 (configuration not stated),cell count,[1],697
same,inhibition,[1],2% (inactive)
same,inhibition of aggregation,[2],19.5% (inactive)
same,nuclei count,[2],96.6%
same,inhibition,[3],-54.5% (inactive)
same,nuclei count,[3],119%
same,z-score,[4]; [19],-0.115
same,z-score,[4]; [20],-1.79
same,z-score,[4]; [21],-1.46
same,inhibition,[5],10.2% (inactive)
same,fluorescence slope,[6],-0.468 (inactive)
same,NADPH fluorescence slope,[7],4.8e-05 (inactive)
same,slope,[8],0.00919 (inactive)
same,outcome,[12],inactive
same,inhibition,[9],8.38% (inactive) and -4.76% (inactive)
same,inhibition,[10],-11.1% (inactive)
same,inhibition,[11],12% (inactive)
COP(=O)(OC)C(O)C(Cl)(Cl)Cl (configuration not stated),cell count,[1],659
same,inhibition,[1],4.7% (inactive)
same,inhibition of aggregation,[2],-21.7% (inactive)
same,nuclei count,[2],104%
same,inhibition,[3],-58.1% (inactive)
same,nuclei count,[3],126%
same,z-score,[4]; [19],-0.465
same,z-score,[4]; [20],1.59
same,z-score,[4]; [21],0.972
same,inhibition,[5],23.4% (inactive)
same,fluorescence slope,[6],-0.462 (inactive)
same,NADPH fluorescence slope,[7],-6e-05 (inactive)
same,slope,[8],0.00473 (inactive)
same,outcome,[12],inactive
same,inhibition,[9],12.4% (inactive)
same,inhibition,[10],17.5% (inactive)
same,inhibition,[11],39.8% (inactive)
C[N+]1(C)CCN(c2ccccc2)CC1,cell count,[1],637
same,inhibition,[1],-3.4% (inactive)
same,inhibition of aggregation,[2],-27% (inactive)
same,nuclei count,[2],102%
same,inhibition,[3],-66.8% (inactive)
same,nuclei count,[3],118%
same,z-score,[4]; [19],1.65
same,z-score,[4]; [20],-1.1
same,z-score,[4]; [21],-0.542
same,inhibition,[5],19% (inactive)
same,fluorescence slope,[6],-0.439 (inactive)
same,NADPH fluorescence slope,[7],-4.1e-05 (inactive)
same,slope,[8],0.00481 (inactive)
same,outcome,[12],inactive
same,inhibition,[9],7.37% (inactive) and 14.5% (inactive)
same,inhibition,[10],0.511% (inactive)
same,inhibition,[11],51.8% (active)
